Measurements from PubChem BioAssay (EPA / NIEHS).
Records with an inconclusive call do not appear. Calls of active or inactive are those of the source. Rule for the calls: active = hit-call score of the fitted dose curve at least 0.9, where 1 is the maximum; inconclusive = response in the unintended direction; inactive = score below 0.9.

Key:
[1] = ATG_XTT_Cytotoxicity: Cytotoxicity Assessment in the Attagene TRANS-FACTORIAL HepG2 Assay (AID 2283584)
Summary of the method: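 HepG2 cells transiently transfected with GAL4-UAS multiple reporter units, dosed 24 h; cytotoxicity read by XTT as loss of signal versus DMSO baseline.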

[2] = molecular target: Cellular tumor antigen p53 (Homo sapiens) (UniProt P04637); experiment: TOX21_p53_BLA_p2_ratio: Tox21 HCT-116 p53 Agonism Beta-lactamase Assay, Ratio, Phase 2 (AID 2283592)
Summary of the method: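 HCT-116 cells with p53-responsive beta-lactamase reporter, 4000 cells/well, preincubated 5 h, then compound in DMSO (217-fold dilution) for 16 h at 37C. CCF4-AM substrate 2 h at room temperature; 460/530 nm emission ratio fitted upward versus DMSO.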

[3] = TOX21_p53_BLA_p3_viability: Viability Assessment in the Tox21 HCT-116 p53 Agonism Beta-lactamase Assay, Phase 3 (AID 2283593);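 note: cells exposed to compound for 16 h before reading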
Summary of the method: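 HCT-116 cells (4000/well) rested 5 h at 37C, then got DMSO compounds by pin tool (217-fold dilution) for 16 h at 37C, 5% CO2. After the bla read, CellTiter-Glo was added and luminescence read at 30 min, room temperature.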

[4] = molecular target: Cellular tumor antigen p53 (Homo sapiens) (UniProt P04637); experiment: TOX21_p53_BLA_p3_ratio: Tox21 HCT-116 p53 Agonism Beta-lactamase Assay, Ratio, Phase 3 (AID 2283596)
Summary of the method: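 HCT116 p53-bla cells (4000/well) given compound in DMSO (217-fold dilution) after 5 h, incubated 16 h at 37C. CCF4-AM substrate 2 h at room temperature; 460/530 nm emission ratio, gain fitted against DMSO.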

[5] = TOX21_p53_BLA_p4_viability: Viability Assessment in the Tox21 HCT-116 p53 Agonism Beta-lactamase Assay, Phase 4 (AID 2283597);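 note: hits lower the luminescence signal meaning cytotoxicity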
Summary of the method: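 HCT-116 p53-bla cells, 4000/well, dosed after 5 h attachment and incubated 16 h at 37 °C, 5% CO2. Viability from CellTiter-Glo ATP luminescence after 30 min at room temperature, taken after the beta-lactamase read; loss of signal indicates cytotoxicity.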

[6] = molecular target: Cellular tumor antigen p53 (Homo sapiens) (UniProt P04637); experiment: TOX21_p53_BLA_p5_ratio: Tox21 HCT-116 p53 Agonism Beta-lactamase Assay, Ratio, Phase 5 (AID 2283599)
Summary of the method: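 HCT-116 cells carrying a p53-inducible beta-lactamase reporter were seeded at 4000 cells/well and dosed after 5 h with compound in DMSO (217-fold dilution). After 16 h at 37C, CCF4-AM substrate was added for 2 h, and the 460/530 nm emission ratio was scored as gain-of-signal versus DMSO.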

[7] = molecular target: Cellular tumor antigen p53 (Homo sapiens) (UniProt P04637); experiment: TOX21_p53_BLA_p4_ratio: Tox21 HCT-116 p53 Agonism Beta-lactamase Assay, Ratio, Phase 4 (AID 2283601)
Summary of the method: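 HCT116 cells carrying an inducible beta-lactamase reporter were plated at 4000 cells/well, rested 5 h, then exposed to compounds in DMSO (217-fold dilution) for 16 h at 37C. CCF4-AM substrate was loaded 2 h at room temperature; 460/530 nm emission ratio scored gain-of-signal versus DMSO.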

[8] = TOX21_p53_BLA_p5_viability: Viability Assessment in the Tox21 HCT-116 p53 Agonism Beta-lactamase Assay, Phase 5 (AID 2283600)
Summary of the method: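 HCT-116 p53 beta-lactamase reporter cells, 4000/well, were exposed to compound (pin transfer, 217-fold dilution) for 16 hours at 37C. Cellular ATP was read by CellTiter-Glo luminescence after 30 min at room temperature.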

Measured: AC50

Cellular tumor antigen p53 (Homo sapiens), sequence (P04637 whole entry, looked up): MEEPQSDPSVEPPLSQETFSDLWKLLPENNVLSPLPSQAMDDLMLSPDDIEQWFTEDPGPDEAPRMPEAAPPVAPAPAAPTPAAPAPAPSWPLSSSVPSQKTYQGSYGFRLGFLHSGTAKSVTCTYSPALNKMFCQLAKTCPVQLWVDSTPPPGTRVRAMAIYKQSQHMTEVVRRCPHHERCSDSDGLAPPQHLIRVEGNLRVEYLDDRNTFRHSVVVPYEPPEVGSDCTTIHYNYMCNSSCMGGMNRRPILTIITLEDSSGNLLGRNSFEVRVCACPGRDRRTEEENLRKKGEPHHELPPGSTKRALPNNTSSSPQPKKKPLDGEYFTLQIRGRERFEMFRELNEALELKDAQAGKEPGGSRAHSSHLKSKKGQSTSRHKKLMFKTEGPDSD

Cc1cc(=O)oc2cc(N(C)C)ccc12
inactive: [1] | [3] | [5]
active: [2] 51.5 µM | [4] 50.6 µM | [6] 47.9 µM | [7] 53.6 µM

OCC(O)c1ccccc1 (stereo not given)
not listed: [4] | [8]
inactive: all other assays above

OC[C@H]1O[C@@H](Oc2ccc(O)cc2)[C@H](O)[C@@H](O)[C@@H]1O
inactive: all assays above

CC1CC(O)CC(C)(C)C1 (stereo not given)
inactive: all assays above

Cc1cc(S(=O)(=O)O)ccc1N=Nc1c(O)ccc2ccccc12
inactive: [1] | [2] | [4] | [5] | [8]

C=C[Si]1(C)O[Si](C)(C=C)O[Si](C)(C=C)O[Si](C)(C=C)O1 (stereo not given)
not listed: [5] | [6]
inactive: all other assays above

CCN(CC)C(=O)N(CC)CC
not listed: [6] | [7]
inactive: all other assays above

OCc1ccc(Cl)cc1Cl
not listed: [3]
inactive: all other assays above

COc1cc(CCC(C)=O)ccc1O
inactive: [1] | [2] | [3] | [6]

CCCCCC(C)=O
not listed: [3] | [8]
inactive: all other assays above

C#CC(C)(O)CC(C)C (stereo not given)
inactive: [1] | [2] | [3] | [6] | [8]

CCCC(C)C(O)CC (stereo not given)
not listed: [6] | [8]
inactive: all other assays above

Cc1ccc(OC(=O)c2ccccc2O)cc1
inactive: [1] | [2] | [3] | [6] | [8]

[Cl][Au]([Cl])[Cl]
inactive: [1] | [6] | [8]
active: [2] 74.1 µM | [3] 75.1 µM | [5] 70.7 µM | [7] 37.8 µM

CC(=O)O[C@H]1C[C@@H]2CC[C@@]1(C)C2(C)C
inactive: [1] | [2] | [4] | [6] | [8]

CC(=O)NCCO
inactive: [1] | [2] | [4] | [5] | [8]

CS(C)=O
not listed: [4]
inactive: all other assays above

COC(=O)c1ccc(OC)cc1
not listed: [8]
inactive: all other assays above

COCCOC(=O)c1ccccc1C(=O)OCCOC
not listed: [4]
inactive: all other assays above

O=C1CCCC=CCCCCCCCCCC1
inactive: [1] | [2] | [4] | [5]

CCCCC(CC)(CO)CO
not listed: [4] | [5]
inactive: all other assays above

CCCC[O][Al]([O]CCCC)[O]CCCC
not listed: [3] | [8]
inactive: all other assays above

N#Cc1cscn1
not listed: [6]
inactive: all other assays above

CC(C)(C)c1ccc(C(=O)O)cc1
not listed: [3] | [5]
inactive: all other assays above

Cc1c(Cl)cccc1[N+](=O)[O-]
inactive: [1] | [2] | [3] | [6] | [8]

CCCCC1CCC(O)CC1 (stereo not given)
inactive: [1] | [2] | [4] | [8]
active: [6] 83.6 µM

CC(=O)C(C)O (stereo not given)
not listed: [8]
inactive: all other assays above

O=C1NC2NC(=O)NC2N1 (stereo not given)
not listed: [3]
inactive: all other assays above

O=C(O)c1ccc(O)cc1
not listed: [8]
inactive: all other assays above

C=COCCOCCOC=C
inactive: [1] | [4] | [5] | [7]

CCOc1ccc(N=Nc2ccc(C=Cc3ccc(N=Nc4ccc(OCC)cc4)cc3S(=O)(=O)O)c(S(=O)(=O)O)c2)cc1
inactive: [1] | [3] | [8] | [7]
